Consider 40 compounds from PubChem BioAssay (Tox21).

Records with an inconclusive call do not appear. The source made the active and inactive calls. Calls come from the whole dose curve.
% is set by controls: 0 for no effect and ±100 for the full control effect.

Peroxisome proliferator-activated receptor gamma (Homo sapiens), sequence (P37231 whole entry, looked up): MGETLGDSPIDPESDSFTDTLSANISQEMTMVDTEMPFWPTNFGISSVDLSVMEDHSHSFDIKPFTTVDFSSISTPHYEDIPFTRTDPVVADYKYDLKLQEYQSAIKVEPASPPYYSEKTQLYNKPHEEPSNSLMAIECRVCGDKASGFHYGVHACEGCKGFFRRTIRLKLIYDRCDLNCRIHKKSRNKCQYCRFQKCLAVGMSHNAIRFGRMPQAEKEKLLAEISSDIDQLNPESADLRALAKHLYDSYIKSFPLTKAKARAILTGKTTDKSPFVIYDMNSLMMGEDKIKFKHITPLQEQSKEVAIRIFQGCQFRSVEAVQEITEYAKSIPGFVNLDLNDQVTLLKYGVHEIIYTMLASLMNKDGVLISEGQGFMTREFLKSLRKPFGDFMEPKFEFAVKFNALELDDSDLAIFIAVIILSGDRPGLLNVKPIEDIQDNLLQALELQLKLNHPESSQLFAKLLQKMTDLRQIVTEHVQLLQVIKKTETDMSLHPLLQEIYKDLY

In the assay the target is Peroxisome proliferator-activated receptor gamma (Homo sapiens) (UniProt P37231). Put plainly: qHTS assay to identify small molecule antagonists of the peroxisome proliferator-activated receptor gamma (PPARg) signaling pathway (AID 743191). Note: nearly all actives have a fitted effect of over 30% in size. The conditions noted are these: HEK293H PPARg-UAS-bla, beta-lactamase ratio, antagonist, 17 h; series mostly up to 62.6 µM; ratio activity, negative = inhibition: at the top concentration. An excerpt:
U.S. Tox21 Program National Center for Advancing Translational Sciences [NCATS] NIH Chemical Genomics Center [NCGC] U.S. Environmental Protection Agency [EPA] National Institutes of Environmental Health Sciences [NIEHS] National Toxicology Program [NTP] U.S. Food and Drug Administration [FDA] Tox21 Assay Overview: The peroxisome proliferator-activated receptors (PPARs) are lipid-activated transcription factors of the nuclear receptor superfamily with three distinct subtypes namely PPAR alpha, PPAR delta (also called PPAR beta) and PPAR gamma (PPARg). All these subtypes heterodimerize with Retinoid X receptor (RXR) and these heterodimers regulate transcription of various genes. PPAR-gamma receptor (glitazone receptor) is involved in the regulation of glucose and lipid metabolism. To identify the compounds that inhibit PPAR-gamma signaling, GeneBLAzer PPAR gamma UAS-bla HEK293H cell line (Invitrogen, Carlsbad, CA, USA) containing a beta-lactamase reporter gene under control of an Upstream Activator Sequence (UAS) was used to screen the Tox21 compound library.
Tox21 Assay Protocol Summary: PPARg-bla cells were dispensed at 3000 cells/6uL/well in 1536-well black wall/clear bottom plates using a Multidrop Combi (Thermo Fisher Scientific, Waltham, MA) dispenser. After the assay plates were incubated at 37C and 5% CO2 for 5 h, 23 nL of compounds dissolved in DMSO, positive controls or DMSO only was transferred to the assay plate by a Pintool station (Kalypsys, San Diego, CA). The assay plates were incubated at 37C for 17 h. After 1 uL of LiveBLAzerTM B/G FRET substrate was added using a Bioraptr Flying Reagent Dispenser (FRD) workstation (Beckman Coulter, Indianapolis, IN, USA), the plates were incubated at room temperature for 1 h, and fluorescence intensity was measured by an Envision plate reader (PerkinElmer, Shelton, CT).
As to `NC(N)=N/N=C/c1c(Cl)cccc1Cl`, the “ratio activity, negative = inhibition” value is 1.01% (inactive).

For the compound `CC(C)NCC(O)c1cc(O)cc(O)c1` (stereo not given), the “ratio activity, negative = inhibition” value is 9.35% (inactive).

For `C=CC(=O)OCCOC(=O)CCC(=O)O`, the “ratio activity, negative = inhibition” value was 3.08% (inactive).

As for `CCCCCCCCC(CO)CCCCCC` (stereo not given), the “ratio activity, negative = inhibition” value is 21.9% (inactive).

For the compound `CCCCc1cc2ccccc2c(OCCN(C)C)n1`, the “ratio activity, negative = inhibition” value is -26.5% (inactive).

On to `N[C@H]1C(O)O[C@H](CO)[C@H](O)[C@@H]1O` (stereo not given in full), for which the “ratio activity, negative = inhibition” value was 1.54% (inactive).

Consider `O=S1(=O)c2cccc3cccc(c23)N1CCCN1CCN(c2ccc(F)cc2)CC1`, for which the “ratio activity, negative = inhibition” value is -0.465% (inactive).

With `CCOC(=S)SSC(=S)OCC`, the “ratio activity, negative = inhibition” value was -0.256% (inactive).

Turning to `CC(=O)OC/C=C/c1ccccc1`, the “ratio activity, negative = inhibition” value is -4.59% (inactive).

Take `O=C1CCCCCO1`: the “ratio activity, negative = inhibition” value is 1.93% [at 81.1 µM] (inactive).

For `c1ccc(OCc2ccc(CCCN3CCOCC3)cc2)cc1`, the “ratio activity, negative = inhibition” value was 12.6% (inactive).

As to `CN1CCC[C@@H]1c1cccnc1`, the “ratio activity, negative = inhibition” value was -0.244% (inactive).

For the compound `CCCCOc1cc(C(=O)OCCN(CC)CC)ccc1N`, the “ratio activity, negative = inhibition” value was 2.19% (inactive).

Regarding `C1CCC2OC2C1` (stereo not given), the “ratio activity, negative = inhibition” value was -15.3% [at 81.1 µM] (inactive).

Take `CN1CCC(=C2c3ccccc3CCc3sccc32)CC1`: the “ratio activity, negative = inhibition” value was -3.26% (inactive).

Turning to `O=C(O)C1CCC(C(=O)O)CC1` (stereo not given), the “ratio activity, negative = inhibition” value was -0.347% (inactive).

Take `O=C(c1ccc(O)cc1)c1ccc(O)cc1`: the “ratio activity, negative = inhibition” value was -30.5% (inactive).

Take `C[Si](C)O[Si](C)(C)O[Si](C)(C)O[Si](C)C`: the “ratio activity, negative = inhibition” value is 12.9% (inactive).

For the compound `CN(C)CC[C@@H](c1ccc(Br)cc1)c1ccccn1`, the “ratio activity, negative = inhibition” value was 1.51% (inactive).

`O=[N+]([O-])c1cccc(Cl)c1Cl`: the “ratio activity, negative = inhibition” value is -10.1% (inactive).

As for `COc1ccc(C(C)=O)cc1`, the “ratio activity, negative = inhibition” value is -5.32% [at 81.1 µM] (inactive).

On to `CCOc1ccc2[nH]cc(C(=O)NCc3ccccc3)c(=O)c2n1`, for which the “ratio activity, negative = inhibition” value was 2.76% (inactive).

As to `CCC(=O)OC(C)(C)C1CC=C(C)CC1` (stereo not given), the “ratio activity, negative = inhibition” value was 21.5% (inactive).

As to `Cc1c(Cn2ccnc2)c2ccccc2n1CCC(=O)O`, the “ratio activity, negative = inhibition” value is 1.79% (inactive).

As to `C1=Cc2ccccc2C1`, the “ratio activity, negative = inhibition” value is -7.24% (inactive).

Regarding `CC(CN)CCCN` (stereo not given), the “ratio activity, negative = inhibition” value is 14.3% (inactive).

Turning to `c1ccc(CNCc2ccccc2)cc1`, the “ratio activity, negative = inhibition” value was -15.3% (inactive).

Consider `CCCCOc1ccc(CC(=O)NO)cc1`, for which the “ratio activity, negative = inhibition” value is -18.7% (inactive).

On to `CC(=O)Nc1ccc(/C=N/NC(N)=S)cc1`, for which the “ratio activity, negative = inhibition” value was 3.2% (inactive).

As for `CCCCC(CC)(CO)CO`, the “ratio activity, negative = inhibition” value is 4.7% (inactive).

As for `CC(O)C1CCCCC1` (stereo not given), the “ratio activity, negative = inhibition” value is 13.3% (inactive).

On to `c1ccc(-c2nc[nH]c2-c2ccccc2)cc1`, for which the “ratio activity, negative = inhibition” value is -16.1% (inactive).

In the case of `NCCCN(CCO)CCO`, the “ratio activity, negative = inhibition” value was 0.624% (inactive).

Turning to `CN(C)C/C=C(/c1ccc(Br)cc1)c1cccnc1`, the “ratio activity, negative = inhibition” value was 1.06% (inactive).

Regarding `Cc1ccc(C(=O)C(C)CN2CCCCC2)cc1` (stereo not given), the “ratio activity, negative = inhibition” value is 2.79% (inactive).

Turning to `Cn1sccc1=O`, the “ratio activity, negative = inhibition” value was 2.8% (inactive).

On to `CC(=O)OCCc1ccccc1`, for which the “ratio activity, negative = inhibition” value was -11% (inactive).

As to `CCCC[C@H]1CN(CC2CCOCC2)C(=O)OC12CCN(C1(C)CCN(C(=O)c3c(C)ncnc3C)CC1)CC2`, the “ratio activity, negative = inhibition” value is 7.06% (inactive).

With `CCCCCc1ccc(N)cc1`, the “ratio activity, negative = inhibition” value is 12.7% (inactive).

For the compound `CCCCCCCCCCCCCCCBr`, the “ratio activity, negative = inhibition” value was 9.5% (inactive).
